The values that follow come from PMC5540273 (PLoS ONE, 2017).

Among the test systems are SNRK; SRC; SRMS; SRPK1; SRPK2; SRPK3; STK16; STK33; STK35.
What all share (details): concentration: 1 μM, replicates: in singlicate; n = 1
The subject of a further assay is T1, SNARK.
T1 construct: gene NUAK2

The structures appear in SMILES notation.
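Further: KINOMEscan kinase panel screen.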

As to `CC(C)(C)c1ccc2nccc(Nc3cccc(O)c3)c2c1` [GW856795], the “%Inh” value is reported as 0% in the assay with SNARK; 0% in the assay on SNRK; 96.7% in the assay with SRC; 0% in the assay with SRMS; 0% in the assay with SRPK1; 9% with SRPK2. For the same compound, the “%Inh” value in the assay on SRPK3 was 20%; in the assay with STK16, 0%; in the assay with STK33, 0%; with STK35 it was 0%.

As to `O=C(NC1CCN(c2ccnc(Nc3ccc(F)cc3)n2)C1)c1cc2ccccc2s1` (stereo not shown) [GSK1379716], the “%Inh” value with SNARK came out at 0%; in the assay on SNRK it was 0%; with SRC it was 1%; in the assay on SRMS, 0%; with SRPK1, 31%; with SRPK2, 37%. Further, the “%Inh” value in the assay with SRPK3 is 4%; in the assay with STK16, 15%; with STK33, 0%; in the assay with STK35 it was 6%.

On to `Nc1ncc(-c2cccnc2)c2scc(-c3ccc4c(c3)CCN4C(=O)Cc3ccccc3)c12` [GSK683281], for which the “%Inh” value in the assay with SNARK stood at 4%; in the assay on SNRK, 1%; in the assay with SRC, 37%; in the assay on SRMS it was 8%; with SRPK1 it was 32%; in the assay with SRPK2 it was 0%. Further, the “%Inh” value in the assay on SRPK3 was determined as 28%; in the assay on STK16, 4%; in the assay with STK33 it was 20%; in the assay with STK35, 0%.

For `Cl.c1ccc(-c2ccc3c(Nc4ccc5[nH]ccc5c4)ccnc3c2)nc1` [GW440138], the “%Inh” value worked out at 4% in the assay with SNARK; 0% in the assay with SNRK; 60% in the assay with SRC; 0% with SRMS; 38% in the assay on SRPK1; 22% with SRPK2. Further, the “%Inh” value in the assay with SRPK3, in the assay with STK16, in the assay on STK33 and in the assay with STK35 was 0% throughout.

For the compound `CN(C)Cc1ccc(-c2ccc3c(Nc4ccc(Oc5ccccn5)cc4)ccnc3c2)o1` [GW567148], the “%Inh” value with SNARK was 12%; in the assay on SNRK, 0%; with SRC it was 36%; in the assay on SRMS, 94.5%; in the assay on SRPK1, 0%; in the assay with SRPK2, 0%. The “%Inh” value is recorded as 0% with SRPK3, 0% with STK16, 55% in the assay on STK33 and 66% in the assay with STK35.

As for `Cc1cccc(Nc2nc(N[C@H]3CCNC3)ncc2C(N)=O)c1.Cl` [GSK2197149], the “%Inh” value in the assay on SNARK was 34%; in the assay on SNRK, 0%; in the assay with SRC, 85%; in the assay with SRMS, 0%; in the assay on SRPK1 it was 72%; in the assay on SRPK2, 0%. Moreover, the “%Inh” value with SRPK3 is on record as 76%; in the assay with STK16, 12%; with STK33 it was 40%; in the assay on STK35 it was 1%.

As to `COc1ccc(Nc2nccc(N3CCC(NC(=O)Nc4cccc(OC)c4)C3)n2)cc1` (stereo not shown) [GSK1379742], the “%Inh” value with SNARK was 0%; with SNRK, 0%; in the assay with SRC, 5%; in the assay with SRMS, 0%; in the assay on SRPK1 it was 12%; in the assay with SRPK2, 0%. Also, the “%Inh” value with SRPK3 is 0%; in the assay on STK16, 0%; in the assay on STK33, 0%; in the assay on STK35 it was 2%.

With `COc1cccc(C2=C(Nc3ccc(Cl)c(C(=O)O)c3)C(=O)NC2=O)c1` [SB-390769], the “%Inh” value in the assay with SNARK stood at 100%; in the assay with SNRK it was 100%; with SRC, 0%; with SRMS, 100%; in the assay with SRPK1 it was 13%; with SRPK2, 0%. Further, the “%Inh” value in the assay on SRPK3 came out at 17%; with STK16, 8%; in the assay on STK33 it was 0%; with STK35 it was 0%.

`COc1ccc(CNC(=O)NC2CCN(c3ccnc(Nc4ccc(F)cc4)n3)CC2)cc1` [GSK1379788]: the “%Inh” value with SNARK came out at 0%; in the assay with SNRK, 0%; in the assay with SRC it was 0%; with SRMS it was 0%; in the assay on SRPK1, 0%; with SRPK2 it was 11%. Moreover, the “%Inh” value is given as 0% in the assay on SRPK3, 9% in the assay on STK16, 0% in the assay on STK33 and 0% with STK35.

Regarding `Oc1cc(Nc2ccnc3cc(I)ccc23)ccc1F` [GW552771], the “%Inh” value turned out to be 0% in the assay with SNARK; 0% in the assay on SNRK; 67% with SRC; 0% in the assay with SRMS; 21% in the assay with SRPK1; 0% in the assay on SRPK2. In addition, the “%Inh” value in the assay with SRPK3 turned out to be 9%; in the assay with STK16, 0%; in the assay with STK33, 0%; with STK35, 5%.

Consider `CCS(=O)(=O)c1ccc(OC)c(Nc2nccc(-c3c(-c4cccc(NC(=O)c5c(F)cccc5F)c4)nn4ncccc34)n2)c1` [GSK326180], for which the “%Inh” value worked out at 0% with SNARK; 0% in the assay on SNRK; 0% with SRC; 99.3% in the assay on SRMS; 24% in the assay with SRPK1; 0% in the assay on SRPK2. Moreover, the “%Inh” value amounted to 0% with SRPK3, 25% in the assay with STK16, 7% in the assay on STK33 and 0% in the assay on STK35.

Regarding `CN1CCN(CCCNc2nccc(-c3c(-c4ccc(F)cc4)nn4cc(C(F)(F)F)ccc34)n2)CC1` [GW621581], the “%Inh” value in the assay with SNARK is 0%; in the assay on SNRK it was 0%; in the assay with SRC, 14%; with SRMS, 0%; with SRPK1, 26%; in the assay with SRPK2, 0%. The “%Inh” value was determined as 16% in the assay with SRPK3, 0% with STK16, 0% with STK33 and 60% in the assay on STK35.

As to `Nc1ncnc2c1nc(-c1ccccc1)n2-c1ccccc1` [SKF-97293], the “%Inh” value turned out to be 24% in the assay with SNARK; 18% in the assay on SNRK; 10% in the assay with SRC; 24% in the assay with SRMS; 0% in the assay with SRPK1; 5% in the assay with SRPK2. The “%Inh” value is reported as 9% in the assay on SRPK3, 0% in the assay on STK16, 16% in the assay on STK33 and 0% in the assay on STK35.

For the compound `O=C(Nc1ccccc1F)NC1CCN(c2ccnc(Nc3ccc(F)cc3)n2)CC1` [GSK1379800], the “%Inh” value in the assay with SNARK is listed as 0%; in the assay on SNRK, 0%; in the assay with SRC, 0%; in the assay on SRMS, 0%; with SRPK1, 11%; in the assay on SRPK2, 25%. The “%Inh” value with SRPK3 is 0%; with STK16, 16%; in the assay on STK33 it was 0%; in the assay with STK35, 0%.

For the compound `COCCOCCOc1cc2ncc3c4ccc(C#N)cc4[nH]c3c2cc1OC`, the “%Inh” value is 83% with SNARK; 17% with SNRK; 14% with SRC; 0% with SRMS; 50% in the assay on SRPK1; 24% in the assay with SRPK2. Also, the “%Inh” value with SRPK3 came out at 27%; in the assay with STK16 it was 11%; with STK33, 24%; with STK35, 18%.

`COc1cc2c(cc1OCCN1CCNCC1)ncc1c3ccc(C#N)cc3[nH]c21`: the “%Inh” value came out at 94.6% with SNARK; 12% with SNRK; 0% in the assay with SRC; 19% with SRMS; 36% in the assay on SRPK1; 0% with SRPK2. Further, the “%Inh” value is 42% in the assay with SRPK3, 9% in the assay with STK16, 19% in the assay with STK33 and 0% with STK35.
